HSF1 inhib – HSF1 inhibition. activity change, negative = inhibition, % at 7.5 µM (by protocol). NIH3T3-HGL HSE-luciferase, MG132-induced, luminescence 8 h; hits give low values. actives 0.77% (n = 300,000). AID 2098;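 active means more than half of replicate wells show activity change below -50%, luminescence cut by over half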;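 further: luciferase reports HSF-1 transcriptional activity via heat shock element; 0% = median of DMSO wells and -100% = zero luminescence signal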
AHR activator – human AHR activation. P35869. AHR-responsive luciferase reporter cells, luminescence. activation, % at 5 µM. actives 2.5% (n = 320,000). AID 2796; in the data active means activation above about 47%;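 further: 0% = vehicle wells and 100% = reference agonist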
FXN GAA850 act – frataxin GAA850 promoter activation; HEK293 lucGAA850 FXN promoter luciferase reporter, 24 h; percent of 10 µM SAHA response; actives 0.56% (n = 360,000); activation, % at 6 µM; AID 540364;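 active means activation above the average of all compounds screened plus 3 SD, cutoff fixed separately per campaign, cut at about 7.5% in these data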;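 further: 0% = DMSO wells and 100% = 10 µM SAHA wells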
HSF1 activator – increases HSF-1 driven luciferase reporter signal; actives 1.7% (n = 300,000); activation, % at 9 µM; NIH3T3-HGL HSF-1 luciferase reporter, MG132, 8 h; 100% = twice DMSO control signal;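 active means mean replicate activation of at least 50% with a set share of replicates each reaching 50%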;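 further: 0% = median of the neutral control wells and 100% = twice that signal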
HSP90 inh – inhibitors of HSP90 luciferase refolding in rabbit reticulocyte lysate; actives 0.91% (n = 290,000); inhibition, % at 5.6 µM; luciferase refolding luminescence, 3 h;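 active means inhibition above the screen-wide mean plus 3 SD, computed separately per campaign, cut at about 16% in these data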;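 further: 0% = DMSO wells and 100% = 60 µM geldanamycin wells; inhibitors lower the luminescence because luciferase stays unfolded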
NR0B1 inh – inhibitors of human orphan nuclear receptor DAX1 (NR0B1); actives 0.99% (n = 340,000); P51843; AID 504766; HEK293 Gal4-DAX1 luciferase reporter, luminescence; inhibition, % at 6.75 µM;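 active means inhibition above the mean over all tested compounds plus 3 SD, cut at about 4.2% in these data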;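 further: 0% = DAX1-transfected cells with DMSO and 100% = empty-vector control cells with DMSO; inhibition shows as a rise in luminescence from relieved DAX1 repression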
HSP90 inh confirm – confirmation of HSP90 inhibitors; shares compounds with HSP90 inh; rabbit reticulocyte lysate, luciferase refolding luminescence, 3 h; inhibition, % at 5.9 µM; actives 64% (n = 2,300); AID 1846; in the data active means inhibition above about 18%;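 further: 0% = vehicle wells and 100% = reference inhibitor wells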
luciferase ctr – firefly luciferase inhibition, HSP90 counter-screen; AID 1847; shares compounds with HSP90 inh; actives 48% (n = 2,300); purified native firefly luciferase, luminescence; inhibition, % at 5.9 µM;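 active means inhibition above the mean inhibition of all tested sample wells plus 3 SD, cut at about 10% in these data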;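 further: 0% = DMSO with luciferase and 100% = wells lacking luciferase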
Target sequence (P08659 whole entry, looked up): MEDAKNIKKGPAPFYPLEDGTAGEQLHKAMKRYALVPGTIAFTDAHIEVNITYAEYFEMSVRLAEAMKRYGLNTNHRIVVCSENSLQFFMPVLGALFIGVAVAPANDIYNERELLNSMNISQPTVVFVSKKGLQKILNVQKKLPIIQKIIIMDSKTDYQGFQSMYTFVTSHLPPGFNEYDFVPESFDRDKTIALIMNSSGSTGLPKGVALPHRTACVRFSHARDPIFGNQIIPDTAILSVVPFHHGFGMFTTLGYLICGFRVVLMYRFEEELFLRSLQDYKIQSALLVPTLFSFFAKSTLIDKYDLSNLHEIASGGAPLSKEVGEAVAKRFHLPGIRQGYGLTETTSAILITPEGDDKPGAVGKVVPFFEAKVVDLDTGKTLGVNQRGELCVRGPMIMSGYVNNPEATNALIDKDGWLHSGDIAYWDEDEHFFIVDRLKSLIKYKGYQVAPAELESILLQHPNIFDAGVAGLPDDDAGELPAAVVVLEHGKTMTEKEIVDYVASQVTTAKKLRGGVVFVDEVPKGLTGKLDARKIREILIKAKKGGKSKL
* = called active by the depositor; . = no result given. Only some compounds are listed: those with a hit (about 5.9% of all), similar ones and a draw of the others.

SMILES	HSF1 inhib	AHR activator	FXN GAA850 act	HSF1 activator	HSP90 inh	NR0B1 inh	HSP90 inh confirm	luciferase ctr
COc1ccc(C(=O)Nc2ccccc2C(=O)N/N=C/c2cccc3ccccc23)cc1	-72*	26	3	-76	35*	-2	80*	51*
O=c1c2ccccc2cnn1Cc1nnc(-c2cccs2)o1	0	4	1	-7	19*	0	-1	-5
O=C(Nc1ccc2[nH]ccc2c1)c1ccc(F)cc1	14	-8	3	34	53*	-3	64*	46*
C=CCN=c1scc(-c2ccco2)n1/N=C/c1ccc(O)c(O)c1O	9	6	7	10	17*	1	25*	-22
O=C(NNC1=C(C(=O)C(F)(F)F)CCC1)c1ccc(Cl)cc1	-12	2	4	-8	4	1	.	.
CC(C)c1ccc(C(=O)Nc2ccc(CN3CCOCC3)cc2)cc1	1	-3	2	-11	24*	-3	19*	-10
Cc1noc(NS(=O)(=O)c2ccc(NC(=O)c3ccc(Cl)c(S(=O)(=O)N(C)c4ccccc4)c3)cc2)c1C	.	.	2	.	.	0	.	.
N#Cc1cc2ccccc2nc1N	-3	5	2	-1	20*	0	3	-1
COc1ccc(CCNC(=O)CCn2c(=O)c3cccn3c3ccc(F)cc32)c(OC)c1OC	4	2	3	-5	-1	-1	.	.
Cc1ccc(O)c(NC(=O)C2=CC(c3ccco3)=NS(=O)(=O)N2C)c1	-9	14	-2	-1	-3	0	.	.
COC(=O)c1ccc2nc(NC(=O)C3CC3)sc2c1	19	-4	4	28	39*	1	57*	-20
Cc1ccc(-n2c(=S)[nH]c3c(oc4ccccc43)c2=O)cc1	-8	20	3	-4	4	0	.	.
Cc1ccccc1Nc1nc(-c2sc(NC(=O)c3cccc(Cl)c3)nc2C)cs1	24	42	.	-1	78*	.	52*	-6
COc1cccc(-c2nc(-c3ccccn3)no2)c1	-10	64*	.	-12	69*	.	86*	78*
CC(C)C(=O)Nc1c(-c2ccccc2F)c(=O)c2ccccc2n1C	-3	8	-1	-6	-4	0	.	.
CC(C)Cc1nnc(NC(=O)CCC(=O)NC2CCCC2)s1	9	0	2	32	-2	2	.	.
c1csc(-c2ccc3ccccc3n2)c1	22	6	1	31	-2	2	.	.
Nc1ccc(-c2nc3nc(N)nc(N)c3nc2-c2ccc(N)cc2)cc1	-6	3	2	-6	-2	-1	.	.
CCCCNC(=O)c1ccc2c(SCC(=O)O)c3c(nc2c1)CCCC3	-7	-3	0	12	3	-2	.	.
COc1ccc(CCN(C)CC(=O)Nc2c(C)cc(C)cc2C)cc1OC	2	-2	0	1	0	-1	.	.
Cc1oc(-c2ccc(-c3ccccc3)cc2)nc1CN(C)C1CCOC1 (stereo not given)	3	0	4	-15	75*	1	86*	-2
COc1cccc(NC(=O)/C=C/c2ccccc2[N+](=O)[O-])c1	-3	45	5	2	-6	2	.	.
CCCOc1ccccc1NC(=O)/C=C/c1ccc(OC)c(S(=O)(=O)N2CCOCC2)c1	.	.	-3	.	.	0	.	.
O=S1(=O)N=C(Nc2ccc(O)cc2)c2ccccc21	-4	2	1	-9	0	3	.	.
O=C(NCCCn1ccnc1)c1noc2c1CCc1ccccc1-2	12	29	-2	18	4	-1	.	.
Cc1ccccc1Oc1nc2c(C)cccn2c(=O)c1/C=C(\C#N)C(=O)NC1CCS(=O)(=O)C1 (stereo not given)	43	2	0	72*	17*	-1	26*	-11
CN(C)c1cccc(C(=O)N(C)C2CCCN(Cc3ccccc3F)C2)c1 (stereo not given)	1	0	-3	-5	5	-1	.	.
CCOc1ccc(S(=O)(=O)N(CC(=O)Nc2cccnc2)c2ccc(F)cc2)cc1	-1	2	-3	5	1	0	.	.
O=C1CCCC(O)=C1C1NCCc2ccccc21 (stereo not given)	-8	-1	-2	-2	4	1	.	.

Screens from PubChem BioAssay.
